Compound activity deposited in PubChem by several laboratories.
The list is not random: actives were taken first. Their share in the collection is about 2.3%.
MCL1 BIM primary = inhibitors of human MCL1 binding to BIM-BH3 peptide; Q07820; GST-MCL1 / FITC-Bim-BH3 fluorescence polarization; inhibition, % at 10.9 µM; 320,000 tested, 0.68% active; AID 2057;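 active = inhibition above the mean inhibition of all tested compounds plus 3 SD, set per campaign, cut at about 40% in these data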;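 note: 0% = DMSO wells and 100% = unlabeled Bim-BH3 peptide control; higher means more loss of mP so more displacement of Bim peptide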
Target sequence (Q07820 whole entry, looked up): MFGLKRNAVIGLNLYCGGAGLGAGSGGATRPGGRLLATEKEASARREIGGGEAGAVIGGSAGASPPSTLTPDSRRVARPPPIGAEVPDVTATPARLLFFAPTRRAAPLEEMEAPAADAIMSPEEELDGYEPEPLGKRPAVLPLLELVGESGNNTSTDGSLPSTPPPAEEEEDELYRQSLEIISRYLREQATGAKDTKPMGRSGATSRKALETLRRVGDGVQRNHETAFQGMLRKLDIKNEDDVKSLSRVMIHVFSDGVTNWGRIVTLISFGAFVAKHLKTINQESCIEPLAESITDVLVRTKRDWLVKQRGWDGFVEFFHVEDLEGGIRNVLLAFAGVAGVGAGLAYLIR
Bim-Mcl-1 = disrupts Bim peptide binding to human Mcl-1; Q07820; Bead-based flow cytometry, Bim peptide-Mcl-1 binding; inhibition, % at 10 µM; 190,000 tested, 0.1% active; AID 1009; in the data active = inhibition above about 40%;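 note: 0% = no compound tracer wells and 100% = peptide blocker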
Mcl1 Bid PPI = disrupts binding of human Mcl-1 to Bid peptide; TR-FRET Mcl-1/Bid-Dy647 peptide binding, 1536-well; inhibition, % at 21.7 µM; Q07820; 220,000 tested, 0.97% active;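 active = compounds that cut the binding signal by more than half at the single screening dose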;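 note: His-tagged Mcl-1 with europium anti-His antibody binding Bid BH3 peptide; 0% = Mcl-1 plus peptide wells and 100% = peptide-only wells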
Bcl-xL primary = blocks human Bcl-xL binding to Bim BH3 peptide. Q07817. 320,000 tested, 0.7% active. GST-Bcl-xL / FITC-Bim BH3 peptide fluorescence polarization. inhibition, % at 10.9 µM;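 active = inhibition above the mean of all tested compounds plus 3 SD, cutoff set per campaign, cut at about 30% in these data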;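 note: 0% = DMSO wells and 100% = unlabeled Bim-BH3 peptide competitor; inhibitors lower millipolarization by displacing the labeled peptide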
Target sequence (Q07817 whole entry, looked up): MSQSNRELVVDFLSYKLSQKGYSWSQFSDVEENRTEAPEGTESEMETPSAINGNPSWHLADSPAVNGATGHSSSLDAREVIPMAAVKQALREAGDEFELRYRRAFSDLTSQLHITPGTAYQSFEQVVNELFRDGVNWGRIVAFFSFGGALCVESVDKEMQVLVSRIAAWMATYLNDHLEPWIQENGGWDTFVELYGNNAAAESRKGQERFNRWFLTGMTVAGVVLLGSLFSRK
Mcl1 Noxa PPI = disrupts binding of human Mcl-1 to Noxa peptide. Q07820. TR-FRET Mcl-1/Noxa peptide binding, 2 h. inhibition, % at 21.7 µM. 220,000 tested, 1.5% active. AID 1022;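 active = compounds that cut the protein-peptide binding signal by more than 50% relative to plate controls in a single-dose test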;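 note: His-tagged Mcl-1 with rhodamine Noxa BH3 peptide and terbium anti-His antibody; 0% = Mcl-1 plus Noxa peptide wells and 100% = peptide-only wells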
GLD-1 TGE inh = GLD-1-TGE RNA interaction inhibition (C. elegans). Q17339. purified GLD-1 + fluorescein TGE RNA, fluorescence polarization. inhibition, % at 5.96 µM. 320,000 tested, 0.44% active;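 active = percent inhibition above a per-plate cutoff, the plate mean of test compounds plus 3 SD, cut at about 30% in these data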;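 note: 0% = DMSO wells with GLD-1 and probe and 100% = wells lacking GLD-1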
An asterisk follows results filed as active; / = no result given.

SMILES	MCL1 BIM primary	Bim-Mcl-1	Mcl1 Bid PPI	Bcl-xL primary	Mcl1 Noxa PPI	GLD-1 TGE inh
COc1cc(C=O)cc(OC)c1OS(=O)(=O)c1ccc(NC(C)=O)cc1	4	0	21	5	52*	4
O=C(O)c1[nH]c2ccccc2c1C=NCc1ccccc1Cl	0	0	89*	0	-5	-8
COc1ccc2[nH]c(=O)c(CNc3cccc(C)c3)cc2c1	30	-5	-8	25	51*	8
COc1ccc(C(=O)N/N=C/c2c[nH]c3ccccc23)cc1	11	/	/	3	/	-1
Fc1cccc(F)c1/C=C/c1ccc2ccccc2n1	-8	0	23	-3	12	1
CN(CC(=O)Nc1ccccc1Cl)C(=O)CCc1nc2ccccc2c(=O)[nH]1	31	/	/	31*	/	25
CCN(CC)c1ccc(Nc2nc(N3CCOCC3)c3ccccc3n2)cc1	23	3	22	26	54*	4
Nc1ccc(NC(=O)c2ccccc2)c2c1C(=O)c1ccccc1C2=O	17	-1	54*	8	66*	8
Cc1cc(NS(=O)(=O)c2ccc(Nc3nc(-c4ccc(O)cc4)cs3)cc2)no1	15	0	-39	9	69*	-8
Cc1ccccc1C(=O)N/N=C/c1ccsc1C	-12	-4	-15	2	-7	-2
CC(Oc1ccc(Br)cc1)C(=O)NCC(c1cccs1)N1CCOCC1 (centres undefined)	4	/	/	4	/	7
O=C(NCCCCc1ccccc1)C1CC(c2ccccc2[N+](=O)[O-])=NO1 (centres undefined)	-3	-3	8	-1	100*	1
COc1ccc(OC)c(C2=NS(=O)(=O)N(C)C(C(=O)NCc3ccco3)=C2)c1	-8	/	/	-1	/	6
O=C(O)c1cc(-c2ccc(/C=C3/SC(=S)N(Cc4ccccc4)C3=O)o2)ccc1Cl	/	16	101*	/	85*	/
Cc1cccn2c(=O)c3cc(C#N)c(=NC(=O)c4ccco4)n(Cc4ccco4)c3nc12	15	/	-20	14	40	4
COc1cc(/C=C2\SC(=O)N(c3cccc(Cl)c3)C2=O)cc([N+](=O)[O-])c1O	/	3	73*	/	66*	/
CCCCc1ccc(N2C(=NC(=O)C3CCCO3)SC3CS(=O)(=O)CC32)cc1 (centres undefined)	10	/	/	1	/	2
Cc1cc(=O)oc2cc(OCC(=O)OCC(=O)Nc3c(C)n(C)n(-c4ccccc4)c3=O)ccc12	1	-2	-15	3	-3	6
Cc1cc(C)n(C(C[N+](=O)[O-])c2ccc(Cl)cc2)n1 (centres undefined)	9	-4	22	6	19	-4
CC[C@@]1(C(=O)OC)N[C@H](CN(C)C(=O)Nc2ccc(F)cc2)[C@@H]2C(=O)N(C)C(=O)[C@@H]21	/	/	/	/	/	0
Clc1ccccc1CN1CCC(Cc2ccccc2)CC1	2	-3	54*	3	20	4
CN(C)S(=O)(=O)c1ccc(Cl)c(NC(=O)CSc2nnnn2-c2ccc(O)cc2)c1	/	-2	56*	/	22	/
FC(F)(F)c1ccc(Cl)c(N/N=C/c2ccc(N3CCOCC3)s2)c1	-2	2	-22	6	67*	-7
Cc1ccc(C2C3=C(CCCC3=O)Nc3[nH]c(=S)[nH]c(=O)c32)cc1 (centres undefined)	-3	-2	-17	8	12	3
CCCCn1c(NCc2cccs2)nc2ccccc21	2	0	-9	-1	51*	12
SMILES	MCL1 BIM primary	Bim-Mcl-1	Mcl1 Bid PPI	Bcl-xL primary	Mcl1 Noxa PPI	GLD-1 TGE inh
CCN1CCN(CC(=O)Nc2cc(S(=O)(=O)N3CCCCC3)ccc2Cl)CC1	/	/	/	/	/	-5
CCN(CC)c1ccc(NC(=O)CSc2ccsc2[N+](=O)[O-])c(C)c1	33	-4	-86	7	66*	3
CCOC(=O)c1c2c3c(cccc3[nH]c1=O)C(=O)c1ccccc1-2	47*	18	-10	54*	8	21
CCCCn1nc(C(=O)Nc2nc3c(s2)CCCC3)c2ccccc2c1=O	3	-25	-24	1	3	6
CN(C)CCNC(=O)COc1ccc(C23CC4CC(CC(C4)C2)C3)cc1	4	0	-6	2	3	-3
CCOC(=O)N1CCC(N2CCN(S(=O)(=O)c3ccc(Cl)cc3)CC2)CC1	-5	2	55*	-1	23	-6
COc1cc(NC(=O)c2cc3ccccc3cc2O)c(OC)cc1Cl	-8	/	-32	-2	61*	-3
COc1cccc(NC(=S)N/N=C2/CCCCc3ccccc32)c1	/	4	-106	/	-50	/
CCC(C)c1ccccc1N1CC(C(=O)Nc2ccc(C)c(S(=O)(=O)N3CCOCC3)c2)CC1=O (centres undefined)	-18	/	/	-9	/	0
CCCCn1c(SCC(=O)Nc2ccc(NC(C)=O)cc2)nc2ccccc2c1=O	2	/	/	5	/	74*
Cc1ccc(-c2nnn(CC(=O)N3C(C)CCCC3C)n2)cc1 (centres undefined)	-3	/	/	6	/	3
O=[N+]([O-])c1cccc(N/N=C/c2cc([N+](=O)[O-])ccc2O)c1	0	1	-20	1	100*	-3
O=c1c2ccccc2sn1-c1cc(S(=O)(=O)N2CCOCC2)ccc1N1CCCC1	11	-16	-108	15	64*	4
COc1ccccc1OCC(=O)NNC(=O)Nc1ccc(Cl)cc1	-5	2	-25	-3	13	0
COC(=O)c1ccc(-c2nc3cc(Cl)c(N)cc3s2)cc1	1	0	91*	0	0	-3
CCc1nnc(NC(=O)CSc2nc(C)nc3c2c(=O)n(C)c(=O)n3C)s1	7	/	/	5	/	0
CCCCCC1CC(CC#CCN2CCOCC2)C(=O)O1 (centres undefined)	15	0	51*	11	-1	-2
COc1ccc2c(c1)c1ncn(CCN3CCCC3)c(=O)c1n2C	5	7	-13	3	5	1
Cc1ccc(S(=O)(=O)/N=C2/NC(=O)/C(=C/c3ccccn3)S2)cc1	6	0	1	8	31	-1
